Assay results reported in PMC7862700, “An all-to-all approach to the identification of sequence-specific readers for epigenetic DNA modifications on cytosine”.

How the values were obtained:
Assay in all cases: DAPPL (digital affinity profiling via proximity ligation, sequencing); 10 mM Tris-HCl pH 7.5, 50 mM NaCl, 1 mM DTT, 4% glycerol, room temperature, 30 min; GST-TFs on glutathione beads, 16-mer random dsDNA library, 0.1% formaldehyde crosslink after washing; high values mean tight binding
[1] = molecular target: T1, FLI1 (Homo sapiens, UniProt Q01543 1-452); settings: protein: recombinant; tags: N-terminal GST; dsDNA, one strand shown
T1 sequence: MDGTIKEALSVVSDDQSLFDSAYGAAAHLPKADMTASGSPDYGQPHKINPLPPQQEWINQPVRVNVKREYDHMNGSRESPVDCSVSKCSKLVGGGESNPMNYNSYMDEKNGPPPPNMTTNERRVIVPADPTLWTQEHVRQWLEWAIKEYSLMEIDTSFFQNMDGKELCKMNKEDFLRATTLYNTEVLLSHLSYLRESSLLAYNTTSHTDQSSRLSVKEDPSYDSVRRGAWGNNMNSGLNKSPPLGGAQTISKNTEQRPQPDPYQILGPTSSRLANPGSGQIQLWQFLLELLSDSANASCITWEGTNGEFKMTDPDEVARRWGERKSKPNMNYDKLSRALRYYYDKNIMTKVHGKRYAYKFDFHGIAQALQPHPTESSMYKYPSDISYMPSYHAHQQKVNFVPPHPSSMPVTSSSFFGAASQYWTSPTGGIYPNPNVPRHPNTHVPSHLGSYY
Outline: (§1)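 Human transcription factors fused to GST were expressed in yeast, captured on glutathione beads, given DNA barcodes and pooled with a GST-only negative control. Pools were incubated with 200 nmole of a 16-mer random double-stranded DNA library in Tris/NaCl/DTT/glycerol buffer at room temperature for 30 min. They were then washed, crosslinked with 0.1% formaldehyde, proximity-ligated (BsaI/T4 ligase, 1 h, 37 °C), PCR-amplified and sequenced on an Illumina NextSeq500. Binding signal is each 6-mer's read frequency for a factor divided by its frequency for the GST control.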

[2] = molecular target: T2, ELK1 (Homo sapiens, UniProt P19419 1-428); settings: protein: recombinant; tags: N-terminal GST; dsDNA, one strand shown
T2 sequence: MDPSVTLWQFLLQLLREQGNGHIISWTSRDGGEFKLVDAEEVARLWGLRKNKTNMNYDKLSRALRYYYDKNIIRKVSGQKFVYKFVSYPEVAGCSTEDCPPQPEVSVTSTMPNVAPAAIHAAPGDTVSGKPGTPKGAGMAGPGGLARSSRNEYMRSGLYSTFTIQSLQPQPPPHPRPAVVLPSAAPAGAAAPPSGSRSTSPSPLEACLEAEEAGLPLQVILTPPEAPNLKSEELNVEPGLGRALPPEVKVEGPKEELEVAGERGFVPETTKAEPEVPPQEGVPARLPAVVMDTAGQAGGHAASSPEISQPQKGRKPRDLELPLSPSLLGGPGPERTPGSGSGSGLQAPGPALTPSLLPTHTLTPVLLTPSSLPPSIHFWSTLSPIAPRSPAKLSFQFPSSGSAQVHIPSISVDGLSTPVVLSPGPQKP
Outline: as §1

[3] = molecular target: T3, GABPA (Homo sapiens, UniProt Q06546 1-454); settings: protein: recombinant; tags: N-terminal GST; dsDNA, one strand shown
T3 sequence: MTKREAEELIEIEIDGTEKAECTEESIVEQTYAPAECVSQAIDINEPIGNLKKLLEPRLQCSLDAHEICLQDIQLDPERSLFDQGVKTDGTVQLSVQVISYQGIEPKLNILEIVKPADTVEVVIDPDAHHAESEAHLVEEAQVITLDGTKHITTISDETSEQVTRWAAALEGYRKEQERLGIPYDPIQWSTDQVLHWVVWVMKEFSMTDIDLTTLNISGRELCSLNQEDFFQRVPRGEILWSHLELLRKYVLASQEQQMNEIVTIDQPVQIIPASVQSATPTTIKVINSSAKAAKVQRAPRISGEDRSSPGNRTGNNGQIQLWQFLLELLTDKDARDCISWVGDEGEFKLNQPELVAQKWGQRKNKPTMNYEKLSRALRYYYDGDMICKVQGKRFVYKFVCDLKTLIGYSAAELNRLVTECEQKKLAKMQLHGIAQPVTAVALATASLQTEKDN
Outline: as §1

[4] = molecular target: T4, ERG (Homo sapiens, UniProt P11308 1-479); settings: protein: recombinant; tags: N-terminal GST; dsDNA, one strand shown
T4 sequence: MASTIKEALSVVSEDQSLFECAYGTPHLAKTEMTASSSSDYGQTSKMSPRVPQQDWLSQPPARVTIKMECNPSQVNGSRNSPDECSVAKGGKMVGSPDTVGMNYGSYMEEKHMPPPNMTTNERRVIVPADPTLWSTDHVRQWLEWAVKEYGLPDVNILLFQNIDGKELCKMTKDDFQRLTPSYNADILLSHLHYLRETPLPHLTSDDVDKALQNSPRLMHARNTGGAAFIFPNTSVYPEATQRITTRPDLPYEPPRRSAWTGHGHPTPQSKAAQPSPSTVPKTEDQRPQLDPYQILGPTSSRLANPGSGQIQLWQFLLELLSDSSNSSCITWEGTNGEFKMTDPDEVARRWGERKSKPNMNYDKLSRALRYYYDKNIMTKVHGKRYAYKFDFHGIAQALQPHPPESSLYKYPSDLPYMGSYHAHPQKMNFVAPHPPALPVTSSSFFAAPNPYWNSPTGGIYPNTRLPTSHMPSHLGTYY
Outline: as §1

[5] = molecular target: ELF1 (Homo sapiens, UniProt P32519 1-619); settings: protein: recombinant; tags: N-terminal GST; dsDNA, one strand shown
ELF1, sequence (P32519 whole entry): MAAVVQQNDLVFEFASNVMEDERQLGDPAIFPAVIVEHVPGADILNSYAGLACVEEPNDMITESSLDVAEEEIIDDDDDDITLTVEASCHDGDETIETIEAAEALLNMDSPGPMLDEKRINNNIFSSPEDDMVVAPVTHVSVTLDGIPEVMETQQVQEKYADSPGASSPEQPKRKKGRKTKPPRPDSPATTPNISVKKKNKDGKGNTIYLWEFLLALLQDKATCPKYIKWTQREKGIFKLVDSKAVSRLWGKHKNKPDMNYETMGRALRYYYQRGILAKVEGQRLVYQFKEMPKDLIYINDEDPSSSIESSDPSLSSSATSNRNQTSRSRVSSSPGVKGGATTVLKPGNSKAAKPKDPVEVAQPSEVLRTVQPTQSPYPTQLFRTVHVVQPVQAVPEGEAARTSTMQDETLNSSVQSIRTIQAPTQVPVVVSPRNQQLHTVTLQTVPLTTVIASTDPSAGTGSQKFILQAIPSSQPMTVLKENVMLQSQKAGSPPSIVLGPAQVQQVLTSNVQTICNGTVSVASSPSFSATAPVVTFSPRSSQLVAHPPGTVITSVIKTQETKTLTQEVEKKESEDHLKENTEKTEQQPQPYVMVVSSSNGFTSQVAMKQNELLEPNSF
Outline: as §1

[6] = molecular target: T5, EHF (Homo sapiens, UniProt Q9NZC4 1-300); settings: protein: recombinant; tags: N-terminal GST; dsDNA, one strand shown
T5 sequence: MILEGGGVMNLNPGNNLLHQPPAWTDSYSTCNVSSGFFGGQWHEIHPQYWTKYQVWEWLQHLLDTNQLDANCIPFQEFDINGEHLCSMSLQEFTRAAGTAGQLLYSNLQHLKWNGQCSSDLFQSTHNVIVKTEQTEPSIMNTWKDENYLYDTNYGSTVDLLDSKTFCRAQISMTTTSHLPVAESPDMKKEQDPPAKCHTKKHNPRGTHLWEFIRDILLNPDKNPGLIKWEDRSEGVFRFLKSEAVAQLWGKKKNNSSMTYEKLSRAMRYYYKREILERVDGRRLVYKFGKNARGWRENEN
Outline: as §1

[7] = molecular target: SPI1 (Homo sapiens, UniProt P17947 1-270); settings: protein: recombinant; tags: N-terminal GST; dsDNA, one strand shown
Outline: as §1

[8] = molecular target: SPIB (Homo sapiens, UniProt Q01892 1-262); settings: protein: recombinant; tags: N-terminal GST; dsDNA, one strand shown
SPIB, sequence (Q01892 whole entry): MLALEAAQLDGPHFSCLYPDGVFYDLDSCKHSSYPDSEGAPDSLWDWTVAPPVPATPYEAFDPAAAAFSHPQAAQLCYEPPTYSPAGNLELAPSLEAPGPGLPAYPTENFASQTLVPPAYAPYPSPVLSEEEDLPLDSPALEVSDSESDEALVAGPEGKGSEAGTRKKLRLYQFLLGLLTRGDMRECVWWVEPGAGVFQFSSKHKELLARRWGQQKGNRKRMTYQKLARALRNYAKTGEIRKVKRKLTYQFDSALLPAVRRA
Outline: as §1

[9] = molecular target: T6, ELK3 (Homo sapiens, UniProt P41970 1-407); settings: protein: recombinant; tags: N-terminal GST; dsDNA, one strand shown
T6 sequence: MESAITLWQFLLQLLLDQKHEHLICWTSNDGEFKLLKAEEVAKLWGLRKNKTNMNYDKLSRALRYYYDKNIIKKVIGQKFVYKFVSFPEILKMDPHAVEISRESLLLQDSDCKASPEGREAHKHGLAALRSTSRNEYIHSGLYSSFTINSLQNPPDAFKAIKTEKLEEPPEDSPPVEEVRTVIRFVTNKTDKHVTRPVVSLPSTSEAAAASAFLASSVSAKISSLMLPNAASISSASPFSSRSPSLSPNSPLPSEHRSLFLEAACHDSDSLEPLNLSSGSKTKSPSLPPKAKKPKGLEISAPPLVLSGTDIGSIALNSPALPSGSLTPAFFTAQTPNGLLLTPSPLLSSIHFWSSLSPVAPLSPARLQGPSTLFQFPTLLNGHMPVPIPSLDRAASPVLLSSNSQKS
Outline: as §1

[10] = molecular target: T7, FEV (Homo sapiens, UniProt Q99581 1-238); settings: protein: recombinant; tags: N-terminal GST; dsDNA, one strand shown
T7 sequence: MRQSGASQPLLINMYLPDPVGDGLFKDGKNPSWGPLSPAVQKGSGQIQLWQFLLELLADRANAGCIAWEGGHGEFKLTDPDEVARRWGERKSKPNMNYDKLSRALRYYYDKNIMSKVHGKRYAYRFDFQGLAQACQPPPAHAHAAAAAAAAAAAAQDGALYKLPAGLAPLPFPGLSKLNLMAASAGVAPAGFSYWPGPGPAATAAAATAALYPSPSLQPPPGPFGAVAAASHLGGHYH
Outline: as §1

[11] = molecular target: ETV5 (Homo sapiens, UniProt P41161 1-510); settings: protein: recombinant; tags: N-terminal GST; dsDNA, one strand shown
ETV5, sequence (P41161 whole entry): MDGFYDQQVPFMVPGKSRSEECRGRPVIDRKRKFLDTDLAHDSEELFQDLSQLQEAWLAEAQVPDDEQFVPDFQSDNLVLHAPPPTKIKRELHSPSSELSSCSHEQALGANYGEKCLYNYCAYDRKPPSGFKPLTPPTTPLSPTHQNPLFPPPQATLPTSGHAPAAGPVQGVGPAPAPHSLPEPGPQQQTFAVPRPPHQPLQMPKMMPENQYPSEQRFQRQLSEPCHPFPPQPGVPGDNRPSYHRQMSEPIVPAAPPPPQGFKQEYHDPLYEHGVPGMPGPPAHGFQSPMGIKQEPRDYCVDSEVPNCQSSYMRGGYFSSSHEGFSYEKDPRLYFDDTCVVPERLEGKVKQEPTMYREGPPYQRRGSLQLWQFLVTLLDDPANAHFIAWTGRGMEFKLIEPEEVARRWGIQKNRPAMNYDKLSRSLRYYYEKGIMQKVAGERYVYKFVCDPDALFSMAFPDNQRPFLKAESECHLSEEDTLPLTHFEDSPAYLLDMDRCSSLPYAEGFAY
Outline: as §1

[12] = molecular target: HSF1 (Homo sapiens, UniProt Q00613 1-529); settings: protein: recombinant; tags: N-terminal GST; chain copies: 3; dsDNA, one strand shown
HSF1, sequence (Q00613 whole entry): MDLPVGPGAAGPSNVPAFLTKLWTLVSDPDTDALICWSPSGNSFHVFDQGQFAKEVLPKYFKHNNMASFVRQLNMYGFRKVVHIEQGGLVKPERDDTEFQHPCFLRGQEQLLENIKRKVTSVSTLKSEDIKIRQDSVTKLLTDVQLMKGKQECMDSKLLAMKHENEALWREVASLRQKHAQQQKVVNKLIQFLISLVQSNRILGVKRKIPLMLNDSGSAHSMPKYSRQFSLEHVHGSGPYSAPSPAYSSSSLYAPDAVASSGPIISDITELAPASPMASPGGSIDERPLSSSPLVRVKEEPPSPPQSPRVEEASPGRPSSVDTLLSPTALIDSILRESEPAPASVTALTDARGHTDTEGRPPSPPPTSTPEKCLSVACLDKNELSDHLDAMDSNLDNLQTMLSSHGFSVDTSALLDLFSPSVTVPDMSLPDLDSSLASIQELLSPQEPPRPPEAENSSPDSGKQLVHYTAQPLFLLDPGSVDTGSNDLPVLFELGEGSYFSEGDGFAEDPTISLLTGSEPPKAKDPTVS
Outline: as §1

[13] = molecular target: T8, SPIC (Homo sapiens, UniProt Q8N5J4 1-248); settings: protein: recombinant; tags: N-terminal GST; dsDNA, one strand shown
T8 sequence: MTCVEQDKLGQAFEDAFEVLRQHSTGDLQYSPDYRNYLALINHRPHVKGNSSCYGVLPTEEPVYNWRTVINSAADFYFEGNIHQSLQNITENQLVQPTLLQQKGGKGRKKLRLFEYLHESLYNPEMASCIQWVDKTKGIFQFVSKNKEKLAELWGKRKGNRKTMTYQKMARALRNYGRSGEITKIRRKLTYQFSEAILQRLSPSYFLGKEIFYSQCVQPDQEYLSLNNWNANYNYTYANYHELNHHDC
Outline: as §1

[14] = molecular target: ELF4 (Homo sapiens, UniProt Q99607 1-663); settings: protein: recombinant; tags: N-terminal GST; dsDNA, one strand shown
ELF4, sequence (Q99607 whole entry): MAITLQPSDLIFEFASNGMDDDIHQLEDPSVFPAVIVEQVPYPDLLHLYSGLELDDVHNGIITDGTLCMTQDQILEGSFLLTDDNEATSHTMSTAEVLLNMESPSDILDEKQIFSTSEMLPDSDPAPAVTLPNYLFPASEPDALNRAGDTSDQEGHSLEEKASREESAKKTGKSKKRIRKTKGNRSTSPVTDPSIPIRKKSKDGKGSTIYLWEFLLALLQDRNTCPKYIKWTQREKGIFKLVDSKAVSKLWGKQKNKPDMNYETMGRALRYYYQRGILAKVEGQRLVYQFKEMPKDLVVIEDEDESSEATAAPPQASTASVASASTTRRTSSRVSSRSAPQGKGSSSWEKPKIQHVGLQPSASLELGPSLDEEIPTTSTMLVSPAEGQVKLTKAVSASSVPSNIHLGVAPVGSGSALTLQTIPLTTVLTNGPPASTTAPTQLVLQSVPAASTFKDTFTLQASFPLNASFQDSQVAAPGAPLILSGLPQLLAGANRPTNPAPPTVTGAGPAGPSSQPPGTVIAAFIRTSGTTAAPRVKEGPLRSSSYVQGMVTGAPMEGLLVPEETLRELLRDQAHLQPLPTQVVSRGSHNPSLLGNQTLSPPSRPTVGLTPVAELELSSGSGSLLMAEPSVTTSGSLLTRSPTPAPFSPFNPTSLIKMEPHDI
Outline: as §1

[15] = molecular target: T9, ELK4 (Homo sapiens, UniProt P28324-2 1-405); settings: protein: recombinant; tags: N-terminal GST; dsDNA, one strand shown
T9 sequence: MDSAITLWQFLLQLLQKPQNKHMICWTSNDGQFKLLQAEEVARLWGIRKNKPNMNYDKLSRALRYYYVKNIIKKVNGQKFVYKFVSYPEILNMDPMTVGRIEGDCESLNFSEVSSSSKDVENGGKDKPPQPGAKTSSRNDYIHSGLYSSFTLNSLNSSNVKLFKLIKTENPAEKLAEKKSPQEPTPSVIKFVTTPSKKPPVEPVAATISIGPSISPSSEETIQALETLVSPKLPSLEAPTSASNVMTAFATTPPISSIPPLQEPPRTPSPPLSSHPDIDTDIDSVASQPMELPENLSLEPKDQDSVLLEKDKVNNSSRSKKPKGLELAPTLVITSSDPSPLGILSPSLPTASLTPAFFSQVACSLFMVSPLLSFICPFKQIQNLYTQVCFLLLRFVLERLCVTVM
Outline: as §1

[16] = molecular target: T10, ETV2 (Homo sapiens, UniProt O00321 1-342); settings: protein: recombinant; tags: N-terminal GST; dsDNA, one strand shown
T10 sequence: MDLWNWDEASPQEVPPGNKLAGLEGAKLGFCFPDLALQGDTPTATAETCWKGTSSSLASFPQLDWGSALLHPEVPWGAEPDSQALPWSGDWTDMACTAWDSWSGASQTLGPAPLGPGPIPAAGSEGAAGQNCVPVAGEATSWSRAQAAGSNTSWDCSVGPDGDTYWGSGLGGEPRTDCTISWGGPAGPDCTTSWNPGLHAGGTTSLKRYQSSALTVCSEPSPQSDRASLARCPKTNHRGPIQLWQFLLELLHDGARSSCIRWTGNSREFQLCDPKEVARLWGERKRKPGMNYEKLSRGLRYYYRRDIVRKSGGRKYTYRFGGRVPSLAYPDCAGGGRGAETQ
Outline: as §1

[17] = molecular target: T11, ELF3 (Homo sapiens, UniProt P78545 1-371); settings: protein: recombinant; tags: N-terminal GST; dsDNA, one strand shown
T11 sequence: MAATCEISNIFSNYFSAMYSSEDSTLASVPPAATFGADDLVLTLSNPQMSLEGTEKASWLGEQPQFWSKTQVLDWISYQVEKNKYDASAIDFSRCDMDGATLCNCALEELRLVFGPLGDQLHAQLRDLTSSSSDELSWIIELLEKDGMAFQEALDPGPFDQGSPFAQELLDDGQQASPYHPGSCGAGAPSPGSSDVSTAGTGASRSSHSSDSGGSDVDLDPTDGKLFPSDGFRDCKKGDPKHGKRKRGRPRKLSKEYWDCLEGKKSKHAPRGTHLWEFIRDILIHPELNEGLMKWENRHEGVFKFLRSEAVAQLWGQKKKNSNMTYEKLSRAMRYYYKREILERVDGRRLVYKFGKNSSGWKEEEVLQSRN
Outline: as §1

[18] = molecular target: CRX (Homo sapiens, UniProt O43186 1-299); settings: protein: recombinant; tags: N-terminal GST; dsDNA, one strand shown
CRX, sequence (O43186 whole entry): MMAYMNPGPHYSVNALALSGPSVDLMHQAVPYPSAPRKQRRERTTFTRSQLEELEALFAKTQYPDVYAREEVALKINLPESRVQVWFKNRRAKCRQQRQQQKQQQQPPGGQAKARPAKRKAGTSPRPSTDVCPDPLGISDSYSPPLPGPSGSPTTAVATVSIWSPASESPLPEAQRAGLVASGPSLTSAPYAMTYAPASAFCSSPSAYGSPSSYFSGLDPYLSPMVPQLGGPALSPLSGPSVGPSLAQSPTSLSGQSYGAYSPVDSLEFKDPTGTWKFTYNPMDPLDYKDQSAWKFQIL
Outline: as §1

[19] = molecular target: ETV1 (Homo sapiens, UniProt P50549 1-477); settings: protein: recombinant; tags: N-terminal GST; dsDNA, one strand shown
ETV1, sequence (P50549 whole entry): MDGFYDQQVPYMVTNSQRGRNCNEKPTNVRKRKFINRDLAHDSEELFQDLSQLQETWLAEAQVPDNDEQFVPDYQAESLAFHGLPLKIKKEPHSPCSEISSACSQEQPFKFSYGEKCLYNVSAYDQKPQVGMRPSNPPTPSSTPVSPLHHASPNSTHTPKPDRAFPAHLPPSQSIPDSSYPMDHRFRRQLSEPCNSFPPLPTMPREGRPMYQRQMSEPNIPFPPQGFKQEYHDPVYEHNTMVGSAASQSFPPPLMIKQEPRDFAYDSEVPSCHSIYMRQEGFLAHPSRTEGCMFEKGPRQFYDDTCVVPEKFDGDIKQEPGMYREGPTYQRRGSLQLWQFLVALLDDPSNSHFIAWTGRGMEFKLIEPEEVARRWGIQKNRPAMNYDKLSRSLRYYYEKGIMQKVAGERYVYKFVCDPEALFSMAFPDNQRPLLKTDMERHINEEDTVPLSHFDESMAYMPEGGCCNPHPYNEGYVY
Outline: as §1

TCTTGC
binding signal [1]: 1.29 fold enrichment (6-mer frequency, TF over GST control)
binding signal [2]: 1.33 fold enrichment (6-mer frequency, TF over GST control)
binding signal [3]: 1.28 fold enrichment (6-mer frequency, TF over GST control)
binding signal [4]: 1.24 fold enrichment (6-mer frequency, TF over GST control)
binding signal [5]: 1.41 fold enrichment (6-mer frequency, TF over GST control)
binding signal [6]: 1.31 fold enrichment (6-mer frequency, TF over GST control)
binding signal [7]: 1.28 fold enrichment (6-mer frequency, TF over GST control)
binding signal [8]: 1.33 fold enrichment (6-mer frequency, TF over GST control)
binding signal [9]: 1.55 fold enrichment (6-mer frequency, TF over GST control)
binding signal [10]: 1.24 fold enrichment (6-mer frequency, TF over GST control)
binding signal [11]: 1.39 fold enrichment (6-mer frequency, TF over GST control)
binding signal [12]: 1.2 fold enrichment (6-mer frequency, TF over GST control)
binding signal [13]: 1.36 fold enrichment (6-mer frequency, TF over GST control)
binding signal [14]: 1.32 fold enrichment (6-mer frequency, TF over GST control)
binding signal [15]: 1.3 fold enrichment (6-mer frequency, TF over GST control)
binding signal [16]: 1.36 fold enrichment (6-mer frequency, TF over GST control)
binding signal [17]: 1.4 fold enrichment (6-mer frequency, TF over GST control)
binding signal [18]: 1.21 fold enrichment (6-mer frequency, TF over GST control)
binding signal [19]: 1.4 fold enrichment (6-mer frequency, TF over GST control)
